Source: PubChem BioAssay AID1159580 (chemical genetic matrix, 2015)
The whole screen tested about 5,500 compounds, of which about 2,000 (36%) were called active. Not shown: some 18% with an inconclusive outcome. Rule as the data show it: active = normalized growth mostly below about 0.91 (no sharp cut-off); inconclusive = no clear call, values can overlap the other calls; inactive = mostly above about 0.92. The list shows a part of the results.

Experiment: chemical genetic growth profiling, strain panel (AID 1159580);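 also: tested at 20 µM; growth read once vehicle control cultures reached saturation at 30 °C; 1 = growth at the plate median or of vehicle wells; lower values mean less growth of the strain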
Settings: S. cerevisiae deletion strains, growth OD

Measured: normalized growth

COc1ccc(-c2cc(=O)c3c(O)cc(O[C@H]4O[C@H](CO[C@@H]5O[C@@H](C)[C@H](O)[C@@H](O)[C@H]5O)[C@@H](O)[C@H](O)[C@H]4O)cc3o2)cc1
inactive: locus YAL013W, strain DEP1, hits give low values 1.01 | locus YAL021C, strain ccr4, hits give low values 1 | locus YAL026C, strain drs2, hits give low values 1.03 | locus YAL030W, strain snc1, hits give low values 1 | locus YBL061C, strain skt5, hits give low values 1 | locus YBR009C, strain hhf1, hits give low values 1 | locus YBR021W, strain FUR4, hits give low values 1 | locus YBR023C, strain chs3, hits give low values 1.01 | locus YBR171W, strain sec66, hits give low values 1.01 | locus YBR229C, strain ROT2, hits give low values 1 | locus YBR231C, strain swc5, hits give low values 1.01 | locus YBR279W, strain paf1, hits give low values 1 | locus YCL011C, strain gbp2, hits give low values 1 | locus YCL016C, strain dcc1, hits give low values 0.989 | locus YCL029C, strain bik1, hits give low values 1.02 | locus YCL061C, strain MRC1, hits give low values 1.01 | locus YCL069W, strain vba3, hits give low values 0.968 | locus YCR088W, strain abp1, hits give low values 1.01 | locus YDL005C, strain med2, hits give low values 1 | locus YDL035C, strain GPR1, hits give low values 1 | locus YDL040C, strain nat1, hits give low values 1.01 | locus YDL074C, strain BRE1, hits give low values 1.03 | locus YDL101C, strain DUN1, hits give low values 1.03 | locus YDL185W, strain tfp1, hits give low values 1.02 | locus YDL192W, strain arf1, hits give low values 1.02 | locus YDR001C, strain nth1, hits give low values 0.998 | locus YDR069C, strain doa4, hits give low values 1.01 | locus YDR101C, strain arx1, hits give low values 1.01 | locus YDR137W, strain rgp1, hits give low values 1.02 | locus YDR159W, strain sac3, hits give low values 1.02 | locus YDR162C, strain NBP2, hits give low values 1.01 | locus YDR195W, strain ref2 1 | locus YDR297W, strain sur2, hits give low values 0.998 | locus YDR318W, strain mcm21, hits give low values 1.01 | locus YDR334W, strain swr1, hits give low values 1 | locus YDR335W, strain msn5, hits give low values 0.992 | locus YDR388W, hits give low values 1.02 | locus YDR392W, strain spt3, hits give low values 1 | locus YDR502C, strain sam2, hits give low values 1.02 | locus YEL003W, strain gim4, hits give low values 1.01 | locus YEL037C, strain rad23, hits give low values 1.01 | locus YEL061C, strain CIN8 (second series), hits give low values 0.995 | locus YEL061C, strain CIN8, hits give low values 1 | locus YER015W, strain faa2, hits give low values 1 | locus YER016W, strain bim1, hits give low values 1 | locus YER110C, hits give low values 1.02 | locus YER111C, strain swi4, hits give low values 1 | locus YER155C, strain BEM2 (second series), hits give low values 1.02 | locus YER155C, strain BEM2, hits give low values 1.01 | locus YER167W, strain BCK2, hits give low values 1.02 | locus YFR010W, strain ubp6, hits give low values 1.01 | locus YGL078C, strain dbp3, hits give low values 1.01 | locus YGL086W, strain mad1, hits give low values 1.03 | locus YGL167C, strain pmr1, hits give low values 0.995 | locus YGL173C, strain kem1, hits give low values 1.02 | locus YGL227W, strain vid30, hits give low values 1.01 | locus YGL240W, strain doc1, hits give low values 1.02 | locus YGL248W, strain PDE1, hits give low values 1.01 | locus YGL253W, strain hxk2, hits give low values 0.986 | locus YGR078C, strain PAC10, hits give low values 1.03 | locus YGR135W, strain pre9, hits give low values 1.01 | locus YGR229C, strain SMI1, hits give low values 1.02 | locus YGR252W, strain gcn5, hits give low values 1.04 | locus YHR013C, strain ard1, hits give low values 1.01 | locus YHR027C, strain rpn1, hits give low values 0.998 | locus YHR030C, strain SLT2, hits give low values 0.992 | locus YHR079C, strain IRE1 (second series), hits give low values 1.01 | locus YHR094C, strain hxt1, hits give low values 1.01 | locus YHR129C, strain ARP1, hits give low values 1.01 | locus YHR142W, strain chs7, hits give low values 0.983 | locus YHR200W, strain rpn10, hits give low values 1.02 | locus YIL066C, strain RNR3, hits give low values 1.01 | locus YIL073C, strain SPO22, hits give low values 1.08 | locus YIL125W, strain kgd1, hits give low values 1.02 | locus YIR030C, strain dcg1, hits give low values 1.02 | locus YJL092W, strain hpr5, hits give low values 0.997 | locus YJL095W, strain BCK1 (second series), hits give low values 1 | locus YJL095W, strain BCK1, hits give low values 1.05 | locus YJL115W, strain asf1, hits give low values 1 | locus YJL129C, strain trk1, hits give low values 1.01 | locus YJL134W, strain LCB3, hits give low values 0.994 | locus YJL154C, strain vps35, hits give low values 0.999 | locus YJL164C, strain tpk1, hits give low values 0.991 | locus YJL166W, strain qcr8, hits give low values 1 | locus YJL168C, strain set2, hits give low values 1.02 | locus YJL187C, strain SWE1 (second series), hits give low values 1.03 | locus YJL187C, strain SWE1, hits give low values 1.01 | locus YJR043C, strain POL32, hits give low values 0.972 | locus YKL009W, strain mrt4, hits give low values 1.04 | locus YKL068W, hits give low values 1.01 | locus YKL085W, strain MDH1 (second series), hits give low values 0.999 | locus YKL085W, strain MDH1, hits give low values 0.999 | locus YKL160W, strain elf1, hits give low values 0.999 | locus YKL190W, strain CNB1, hits give low values 0.994 | locus YKR001C, strain vps1, hits give low values 1.04 | locus YKR026C, strain gcn3, hits give low values 1 | locus YKR091W, strain srl3, hits give low values 1 | locus YLL001W, strain dnm1, hits give low values 0.969 | locus YLL026W, hits give low values 1 | locus YLL041C, strain sdh2, hits give low values 1.01 | locus YLR027C, strain aat2, hits give low values 0.981 | locus YLR039C, strain RIC1, hits give low values 1.06 | locus YLR058C, strain SHM2, hits give low values 1.01 | locus YLR102C, strain apc9, hits give low values 1.02 | locus YLR221C, strain rsa3, hits give low values 1.01 | locus YLR258W, strain gsy2, hits give low values 0.991 | locus YLR262C, strain YPT6 (second series), hits give low values 0.988 | locus YLR262C, strain YPT6, hits give low values 1.1 | locus YLR268W, strain sec22, hits give low values 1.05 | locus YLR320W, strain mms22, hits give low values 1.03 | locus YLR330W, strain CHS5, hits give low values 1 | locus YLR342W, strain FKS1 (second series), hits give low values 1.01 | locus YLR342W, strain FKS1, hits give low values 0.996 | locus YLR357W, strain rsc2, hits give low values 0.996 | locus YLR370C, strain arc18, hits give low values 1 | locus YLR371W, strain rom2, hits give low values 1.02 | locus YLR384C, strain iki3, hits give low values 0.99 | locus YLR418C, strain cdc73, hits give low values 0.994 | locus YML016C, strain PPZ1, hits give low values 1 | locus YML032C, strain rad52, hits give low values 0.998 | locus YML120C, strain ndi1, hits give low values 1 | locus YML124C, strain tub3, hits give low values 1.02 | locus YMR058W, strain fet3, hits give low values 1 | locus YMR078C, strain ctf18, hits give low values 1.02 | locus YMR125W, strain sto1, hits give low values 0.958 | locus YMR129W, hits give low values 0.999 | locus YMR205C, strain PFK2, hits give low values 1 | locus YMR223W, strain ubp8, hits give low values 1.01 | locus YMR231W, strain pep5, hits give low values 1 | locus YMR307W, strain GAS1, hits give low values 1.03 | locus YNL067W, strain RPL9B, hits give low values 1.04 | locus YNL071W, strain lat1, hits give low values 1.01 | locus YNL128W, strain TEP1, hits give low values 1.02 | locus YNL209W, strain ssb2, hits give low values 0.991 | locus YNL233W, strain BNI4, hits give low values 1.04 | locus YNL248C, strain rpa49, hits give low values 1.02 | locus YNL250W, strain rad50, hits give low values 1.02 | locus YNL271C, strain bni1, hits give low values 1.02 | locus YNL298W, strain CLA4, hits give low values 1.02 | locus YNL307C, strain MCK1, hits give low values 1.02 | locus YNL322C, strain KRE1 (second series), hits give low values 1 | locus YNL322C, strain KRE1, hits give low values 1 | locus YNR049C, strain mso1, hits give low values 0.991 | locus YNR052C, strain pop2, hits give low values 1.02 | locus YOL006C, strain TOP1, hits give low values 1.15 | locus YOL012C, strain htz1 1.14 | locus YOL147C, strain pex11, hits give low values 1.01 | locus YOR001W, strain rrp6, hits give low values 1.02 | locus YOR061W, strain CKA2, hits give low values 1 | locus YOR069W, strain VPS5, hits give low values 1.01 | locus YOR070C, strain gyp1, hits give low values 1.02 | locus YOR080W, strain dia2, hits give low values 0.998 | locus YOR083W, strain WHI5, hits give low values 1.01 | locus YOR106W, strain vam3, hits give low values 0.988 | locus YOR136W, strain idh2, hits give low values 1.03 | locus YOR144C, strain elg1, hits give low values 1.01 | locus YOR184W, strain ser1, hits give low values 1.01 | locus YOR265W, strain rbl2, hits give low values 0.998 | locus YOR270C, strain vph1, hits give low values 1.02 | locus YOR290C, strain snf2, hits give low values 0.985 | locus YOR316C, strain cot1, hits give low values 1.01 | locus YPL051W, strain arl3, hits give low values 1.01 | locus YPL078C, strain atp4, hits give low values 1.02 | locus YPL106C, strain sse1, hits give low values 1.01 | locus YPL240C, strain hsp82, hits give low values 0.995 | locus YPL241C, strain CIN2, hits give low values 0.993 | locus YPR119W, strain clb2, hits give low values 1.02 | locus YPR141C, strain kar3, hits give low values 1.01 | locus YPR163C, strain tif3, hits give low values 1.02 | locus YPR167C, strain met16, hits give low values 1.01 | strain wtn01, hits give low values 1.04
